# Results: the supplement of paper PMC12494721
# Where a name gives a salt, the structure may show the parent alone.
# Columns and labels:
# Conditions in all cases: incubation time: 27 h, anaerobic, 37 °C;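 for the amine columns active = adjusted P below 0.05 in both replicates with a change the same way and a mean fold change under 0.8 or over 1.25; inactive = the rest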
# [1] = test system: Clostridium sporogenes DSM 1664; assay: growth (OD595) fold change vs plate DMSO controls (fold change (ratio)); higher = more growth
# Outline: (§1)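 The 96-well mGAM cultures had been kept anaerobic for 27 h at 37 °C before being shaken and read at 595 nm. Blank subtraction, compound background correction with 20 µM compound solutions in water, and a calibration factor of 5 turned the readings into OD. Growth is given as the fold change versus the median of plate DMSO controls. Fold changes above 1.5 were set to NA, and the values are means of 2 biological replicates.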
# Escherichia coli IAI1 [2] = assay: as above
# Outline: as §1
# [3] = test system: Klebsiella aerogenes DSM 30053; assay: as above
# Outline: as §1
# [4] = test system: Ruminococcus gnavus DSM 108212; assay: as above
# Outline: as §1
# [5] = test system: Klebsiella aerogenes DSM 30053; assay: fold change of Histamine concentration vs plate DMSO controls (fold change (ratio)); higher = more amine produced, active = hit call of the paper (significant change in both replicates, either direction)
# Outline: (§2)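 Amines were quantified by LC–triple-quadrupole MS in dynamic MRM mode against external calibration curves, with drift correction within each batch. The samples were whole anaerobic mGAM cultures of four gut bacterial strains, grown for 27 h at 37 °C in 80 µL wells and extracted with cold acetonitrile/methanol with 0.1% formic acid, then centrifuged. Values are reported as fold change over DMSO controls on the same plate. The mean of 2 biological replicates is given.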
# [6] = test system: Clostridium sporogenes DSM 1664; assay: fold change of Tryptamine concentration vs plate DMSO controls (fold change (ratio)); higher = more amine produced, active = hit call of the paper (significant change in both replicates, either direction)
# Outline: as §2
# [7] = test system: Ruminococcus gnavus DSM 108212; assay: as above
# Outline: as §2
# Escherichia coli IAI1 [8] = assay: fold change of Putrescine concentration vs plate DMSO controls (fold change (ratio)); higher = more amine produced, active = hit call of the paper (significant change in both replicates, either direction)
# Outline: as §2
# [9] = test system: Klebsiella aerogenes DSM 30053; assay: as above
# Outline: as §2
# Escherichia coli IAI1 [10] = assay: fold change of Cadaverine concentration vs plate DMSO controls (fold change (ratio)); higher = more amine produced, active = hit call of the paper (significant change in both replicates, either direction)
# Outline: as §2
# [11] = test system: Klebsiella aerogenes DSM 30053; assay: as above
# Outline: as §2
# [12] = test system: Ruminococcus gnavus DSM 108212; assay: fold change of 2-Phenylethylamine concentration vs plate DMSO controls (fold change (ratio)); higher = more amine produced, active = hit call of the paper (significant change in both replicates, either direction)
# Outline: as §2
structure (smiles),measurement,setting,value
Cc1ccsc1/C=C/C1=NCCCN1C [Morantel tartrate] (20 µM),growth,[1],1.2
same,growth,Escherichia coli IAI1 [2],1.07
same,growth,[3],1.08
same,growth,[4],1.08
same,fold change of Histamine concentration,[5],0.92 (inactive)
same,fold change of Tryptamine concentration,[6],0.936 (inactive)
same,fold change of Tryptamine concentration,[7],0.918 (inactive)
same,fold change of Putrescine concentration,Escherichia coli IAI1 [8],1.01 (inactive)
same,fold change of Putrescine concentration,[9],1 (inactive)
same,fold change of Cadaverine concentration,Escherichia coli IAI1 [10],1.03 (inactive)
same,fold change of Cadaverine concentration,[11],1.01 (inactive)
same,fold change of 2-Phenylethylamine concentration,[12],0.957 (inactive)
CC12CC3CC(C)(C1)CC(N)(C3)C2 [Memantine hydrochloride] (20 µM),growth,[1],1.01
same,growth,Escherichia coli IAI1 [2],0.987
same,growth,[3],1
same,growth,[4],0.997
same,fold change of Histamine concentration,[5],0.989 (inactive)
same,fold change of Tryptamine concentration,[6],1.03 (inactive)
same,fold change of Tryptamine concentration,[7],1.09 (inactive)
same,fold change of Putrescine concentration,Escherichia coli IAI1 [8],0.984 (inactive)
same,fold change of Putrescine concentration,[9],0.984 (inactive)
same,fold change of Cadaverine concentration,Escherichia coli IAI1 [10],0.995 (inactive)
same,fold change of Cadaverine concentration,[11],0.992 (inactive)
same,fold change of 2-Phenylethylamine concentration,[12],1.13 (inactive)
C[C@@H]1C[C@H]2[C@@H]3C[C@H](F)C4=CC(=O)C=C[C@]4(C)[C@@]3(Cl)[C@@H](O)C[C@]2(C)[C@H]1C(=O)COC(=O)C(C)(C)C [Clocortolone pivalate] (20 µM),growth,[1],1.06
same,growth,Escherichia coli IAI1 [2],1.03
same,growth,[3],1.04
same,growth,[4],0.992
same,fold change of Histamine concentration,[5],1.04 (inactive)
same,fold change of Tryptamine concentration,[6],1.04 (inactive)
same,fold change of Tryptamine concentration,[7],1.08 (inactive)
same,fold change of Putrescine concentration,Escherichia coli IAI1 [8],1.02 (inactive)
same,fold change of Putrescine concentration,[9],0.999 (inactive)
same,fold change of Cadaverine concentration,Escherichia coli IAI1 [10],1.01 (inactive)
same,fold change of Cadaverine concentration,[11],0.997 (inactive)
same,fold change of 2-Phenylethylamine concentration,[12],1.17 (inactive)
C[C@]12CCC3=C4CCC(=O)C=C4CC[C@H]3[C@@H]1CC[C@@]2(O)CC#N [Dienogest] (20 µM),growth,[1],0.815
same,growth,Escherichia coli IAI1 [2],0.536
same,growth,[3],0.616
same,growth,[4],0.67
same,fold change of Histamine concentration,[5],0.945 (inactive)
same,fold change of Tryptamine concentration,[6],1.01 (inactive)
same,fold change of Tryptamine concentration,[7],1.04 (inactive)
same,fold change of Putrescine concentration,Escherichia coli IAI1 [8],0.979 (inactive)
same,fold change of Putrescine concentration,[9],1 (inactive)
same,fold change of Cadaverine concentration,Escherichia coli IAI1 [10],0.993 (inactive)
same,fold change of Cadaverine concentration,[11],1 (inactive)
same,fold change of 2-Phenylethylamine concentration,[12],1.02 (inactive)
CSc1nc2cc(Cl)c(Oc3cccc(Cl)c3Cl)cc2[nH]1 [Triclabendazole] (20 µM),growth,[1],0.189
same,growth,Escherichia coli IAI1 [2],1.07
same,growth,[3],0.985
same,growth,[4],0.767
same,fold change of Histamine concentration,[5],1.04 (inactive)
same,fold change of Tryptamine concentration,[6],0.0552 (active)
same,fold change of Tryptamine concentration,[7],0.514 (active)
same,fold change of Putrescine concentration,Escherichia coli IAI1 [8],0.907 (inactive)
same,fold change of Putrescine concentration,[9],0.984 (inactive)
same,fold change of Cadaverine concentration,Escherichia coli IAI1 [10],1.01 (inactive)
same,fold change of Cadaverine concentration,[11],1.04 (inactive)
same,fold change of 2-Phenylethylamine concentration,[12],0.671 (inactive)
CC1=C(/C=C/C(C)=C/C=C/C(C)=C\C(=O)O)C(C)(C)CCC1 [Isotretinoin] (20 µM),growth,[1],0.96
same,growth,Escherichia coli IAI1 [2],0.987
same,growth,[3],1.02
same,growth,[4],1.02
same,fold change of Histamine concentration,[5],0.996 (inactive)
same,fold change of Tryptamine concentration,[6],0.977 (inactive)
same,fold change of Tryptamine concentration,[7],1.04 (inactive)
same,fold change of Putrescine concentration,Escherichia coli IAI1 [8],1.01 (inactive)
same,fold change of Putrescine concentration,[9],1.02 (inactive)
same,fold change of Cadaverine concentration,Escherichia coli IAI1 [10],0.97 (inactive)
same,fold change of Cadaverine concentration,[11],0.991 (inactive)
same,fold change of 2-Phenylethylamine concentration,[12],1.05 (inactive)
CN(C(=O)C(Cl)Cl)c1ccc(OC(=O)c2ccco2)cc1 [Diloxanide furoate] (20 µM),growth,[1],1.1
same,growth,Escherichia coli IAI1 [2],0.998
same,growth,[3],1.01
same,growth,[4],0.993
same,fold change of Histamine concentration,[5],1 (inactive)
same,fold change of Tryptamine concentration,[6],0.918 (inactive)
same,fold change of Tryptamine concentration,[7],0.915 (inactive)
same,fold change of Putrescine concentration,Escherichia coli IAI1 [8],1.02 (inactive)
same,fold change of Putrescine concentration,[9],1 (inactive)
same,fold change of Cadaverine concentration,Escherichia coli IAI1 [10],0.973 (inactive)
same,fold change of Cadaverine concentration,[11],0.997 (inactive)
same,fold change of 2-Phenylethylamine concentration,[12],0.979 (inactive)
CCCCCCCC/C=C\CCCCCCCC(N)=O [Oleamide] (20 µM),growth,[1],0.884
same,growth,Escherichia coli IAI1 [2],0.989
same,growth,[3],1.01
same,growth,[4],0.968
same,fold change of Histamine concentration,[5],0.969 (inactive)
same,fold change of Tryptamine concentration,[6],1.01 (inactive)
same,fold change of Tryptamine concentration,[7],0.895 (inactive)
same,fold change of Putrescine concentration,Escherichia coli IAI1 [8],1.02 (inactive)
same,fold change of Putrescine concentration,[9],1.01 (inactive)
same,fold change of Cadaverine concentration,Escherichia coli IAI1 [10],1.06 (inactive)
same,fold change of Cadaverine concentration,[11],1 (inactive)
same,fold change of 2-Phenylethylamine concentration,[12],0.862 (inactive)
COc1ccc([C@@H]2Sc3ccccc3N(CCN(C)C)C(=O)[C@@H]2OC(C)=O)cc1 [Diltiazem hydrochloride] (20 µM),growth,[1],1.13
same,growth,Escherichia coli IAI1 [2],1.02
same,growth,[3],0.994
same,growth,[4],1.01
same,fold change of Histamine concentration,[5],1.07 (inactive)
same,fold change of Tryptamine concentration,[6],1.03 (inactive)
same,fold change of Tryptamine concentration,[7],1.01 (inactive)
same,fold change of Putrescine concentration,Escherichia coli IAI1 [8],0.982 (inactive)
same,fold change of Putrescine concentration,[9],1.02 (inactive)
same,fold change of Cadaverine concentration,Escherichia coli IAI1 [10],0.985 (inactive)
same,fold change of Cadaverine concentration,[11],0.993 (inactive)
same,fold change of 2-Phenylethylamine concentration,[12],0.971 (inactive)
CCOc1ccccc1C(N)=O [Ethenzamide] (20 µM),growth,[1],1.07
same,growth,Escherichia coli IAI1 [2],1
same,growth,[3],1.01
same,growth,[4],0.956
same,fold change of Histamine concentration,[5],1.02 (inactive)
same,fold change of Tryptamine concentration,[6],1.1 (inactive)
same,fold change of Tryptamine concentration,[7],1.01 (inactive)
same,fold change of Putrescine concentration,Escherichia coli IAI1 [8],0.983 (inactive)
same,fold change of Putrescine concentration,[9],0.985 (inactive)
same,fold change of Cadaverine concentration,Escherichia coli IAI1 [10],0.986 (inactive)
same,fold change of Cadaverine concentration,[11],0.978 (inactive)
same,fold change of 2-Phenylethylamine concentration,[12],1.03 (inactive)
CCC[C@@H]1C[C@@H](C(=O)N[C@@H]([C@H]2O[C@H](SC)[C@H](O)[C@@H](O)[C@H]2O)[C@@H](C)O)N(C)C1 [Lincomycin hydrochloride] (20 µM),growth,[1],0.767
same,growth,Escherichia coli IAI1 [2],0.925
same,growth,[3],0.981
same,growth,[4],0.121
same,fold change of Histamine concentration,[5],0.952 (inactive)
same,fold change of Tryptamine concentration,[6],0.761 (active)
same,fold change of Tryptamine concentration,[7],0.129 (active)
same,fold change of Putrescine concentration,Escherichia coli IAI1 [8],0.531 (inactive)
same,fold change of Putrescine concentration,[9],0.682 (active)
same,fold change of Cadaverine concentration,Escherichia coli IAI1 [10],0.967 (inactive)
same,fold change of Cadaverine concentration,[11],1.02 (inactive)
same,fold change of 2-Phenylethylamine concentration,[12],0.117 (active)
COc1ccc2c(c1)N(C[C@H](C)CN(C)C)c1ccccc1S2 [Methotrimeprazine maleate salt] (20 µM),growth,[1],1.03
same,growth,Escherichia coli IAI1 [2],1.12
same,growth,[3],1
same,growth,[4],1.05
same,fold change of Histamine concentration,[5],1.01 (inactive)
same,fold change of Tryptamine concentration,[6],1.07 (inactive)
same,fold change of Tryptamine concentration,[7],1.02 (inactive)
same,fold change of Putrescine concentration,Escherichia coli IAI1 [8],1.19 (inactive)
same,fold change of Putrescine concentration,[9],1.01 (inactive)
same,fold change of Cadaverine concentration,Escherichia coli IAI1 [10],0.995 (inactive)
same,fold change of Cadaverine concentration,[11],1.02 (inactive)
same,fold change of 2-Phenylethylamine concentration,[12],1.11 (inactive)
